Counter-ions that a name gives are not always drawn. ± gives the standard deviation of the averaged measurements.

The subject of the assay is mESC LDLR-Dup GFP reporter (SpCas9 MH-deletion repair). Kind of assay: fraction of GFP+ cells relative to DMSO control (fold change); higher = more MH-deletion repair to in-frame LDLR (or more editing). The settings on record: 2 µM; 7 days post-transfection.
With `COc1c2ccoc2cc2oc(=O)ccc12` [Bergapten], the “fraction of GFP+ cells” value turned out to be 0.969 ± 0.32. Take `Cn1nnc2c(C(N)=O)ncn2c1=O` [Temozolomide]: the “fraction of GFP+ cells” value was 0.998 ± 0.33.

`NC(=O)C1CCCc2c1[nH]c1ccc(Cl)cc21` (stereo not given) [Selisistat (EX 527)]: the “fraction of GFP+ cells” value turned out to be 1.18 ± 0.47. Consider `COc1cccc2c1c(O)c(C(=O)N(C)c1ccc(C(F)(F)F)cc1)c(=O)n2C` [Tasquinimod], for which the “fraction of GFP+ cells” value came out at 0.837 ± 0.12. Turning to `NC(=O)NO` [Hydroxyurea], the “fraction of GFP+ cells” value stood at 0.829 ± 0.24. For `CC(C)=CCC[C@](C)(O)[C@H]1CC[C@]2(C)[C@@H]1[C@H](O)C[C@@H]1[C@@]3(C)CC[C@H](O)C(C)(C)[C@@H]3[C@@H](O)C[C@]12C` [(20S)-Protopanaxatriol] the value was 1.02 ± 0.14; for `O=C1CCc2c(ccc3ccccc23)O1` [Splitomicin], 0.636 ± 0.11. With `O=C(NO)c1cccc(C(=O)NCCc2ccccc2)c1`, the “fraction of GFP+ cells” value is 0.743 ± 0.17. As for `Cn1cc(-c2cnn3c(N)c(Br)c([C@@H]4CCCNC4)nc23)cn1`, the “fraction of GFP+ cells” value came to 0.689 ± 0.069. To `CCc1c(Cl)c(O)c(Cl)c(O)c1C(=O)O[C@H]1[C@H](O)[C@H](OC)[C@H](OC/C2=C\C=C\C[C@H](O)/C(C)=C/[C@H](CC)[C@@H](O[C@@H]3OC(C)(C)[C@@H](OC(=O)C(C)C)[C@H](O)[C@@H]3O)/C(C)=C/C(C)=C/C[C@@H]([C@@H](C)O)OC2=O)O[C@@H]1C` [Fidaxomicin] belongs 2.81 ± 0.44. For `O=c1[nH]nc2c3c(cccc13)N=C(CN1Cc3ccccc3C1)N2` the value was 0.38 ± 0.041; for `O=C(NCC1(c2nc(-c3ccccc3)cs2)CCOCC1)c1cccc(-c2noc(C(F)(F)F)n2)c1`, 0.752 ± 0.12. As to `N#Cc1cnc(Nc2cc(NC[C@H]3CNCCO3)c(C(F)(F)F)cn2)cn1`, the “fraction of GFP+ cells” value is 1.18 ± 0.1. Turning to `O=C(Nc1ccc(Cl)cc1)C1CCCN(C(=O)c2cccc(-c3ccco3)c2)C1` (stereo not given), the “fraction of GFP+ cells” value amounted to 0.756 ± 0.13. For the compound `CC(C)(Oc1ccc(C(=O)c2ccc(Cl)cc2)cc1)C(=O)O` [Fenofibric acid], the “fraction of GFP+ cells” value was 2.08 ± 0.55. On to `CCOC(=O)Nc1ccc(NCc2ccc(F)cc2)nc1N` [Flupirtine maleate], for which the “fraction of GFP+ cells” value was found to be 0.989 ± 0.52. As to `CC(C)(O)C1CCC(C)(C2C(O)CC3(C)C4CC(O)C5C(C)(C)C(O)CCC56CC46CCC23C)O1` (stereo not given) [Cyclogalegenol], the “fraction of GFP+ cells” value worked out at 0.875 ± 0.24. In the case of `O=CN1CC/C(=C/c2ccc3c(c2)OCO3)C1=O`, the “fraction of GFP+ cells” value turned out to be 0.833 ± 0.28. Take `CC1CCc2cc(F)cc3c(=O)c(C(=O)O)cn1c23` (stereo not given) [Flumequine]: the “fraction of GFP+ cells” value was found to be 0.977 ± 0.12. To `Cc1ccc(C)c(OCCCC(C)(C)C(=O)O)c1` [Gemfibrozil] belongs 1.46 ± 0.29; to `O=c1ccn([C@@H]2O[C@H](CO)[C@@H](O)[C@H]2O)c(=O)[nH]1` [Uridine], 1.24 ± 0.54; to `CN(C)c1ccc(-c2nc3ncc(Cl)c(N4CCN(CC(=O)Nc5nccs5)CC4)c3[nH]2)cc1`, 0.872 ± 0.39. For the compound `Nc1cc(F)ccc1NC(=O)/C=C/c1cnn(C/C=C/c2ccccc2)c1`, the “fraction of GFP+ cells” value worked out at 0.555 ± 0.17. Take `CCCCCCCCCCCCCC(=S)NCCCC[C@H](NC(=O)OCc1ccccc1)C(=O)Nc1ccccc1` [Thiomyristoyl]: the “fraction of GFP+ cells” value was determined as 0.948 ± 0.9. To `N#Cc1ccc(COC[C@H]2O[C@@H](n3c(NCc4ccc(Cl)c(Cl)c4)nc4c(N)ncnc43)[C@H](O)[C@@H]2O)cc1` belongs 1.89 ± 0.17.
